The panel holds about 83,000 compounds, 20% with a hit somewhere; the sample as a whole holds those more often.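 Percent growth is the endpoint: 0 to 100 indicates growth inhibition (40 means 60% inhibition), 0 means no net growth, and negative values indicate cell death.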 Values without a mark were called inactive. Calls of active or inactive are those of the source. Rule for the calls: active = growth percent below 10; inactive = the rest.

Assay in all cases: NCI-60 one-dose screen, 48 h (100 = growth as untreated, 0 = no growth, -100 = all killed)
Test [1] concerns NCI-H226 lung. Conditions: 10 µM.
For test [2], the system named is NCI-H322M lung. As to conditions: 10 µM.
Test [3] relates to HOP-62 NSCLC. As to conditions: 10 µM.
The test system of test [4] is NCI-H460 lung. Conditions: 10 µM.
Test [5] relates to A549/ATCC NSCLC. Conditions: 10 µM.
For test [6], the system named is DU-145 prostate. As to conditions: 10 µM.
For test [7], the system named is SF-268 CNS. Conditions: 10 µM.
The subject of test [8] is SF-295 CNS. Conditions: 10 µM.
For test [9], the system named is SF-539 CNS. Conditions: 10 µM.
Test [10] has as its system M14 melanoma. As to conditions: 10 µM.
For test [11], the system named is HCT-15 colon. Conditions: 10 µM.
In test [12] the test system is HT29 colon. Conditions: 10 µM.
Test [13] concerns SNB-75 CNS. As to conditions: 10 µM.
Test [14] concerns SNB-19 CNS. As to conditions: 10 µM.
In test [15] the test system is U251 CNS. Conditions: 10 µM.
Test [16] has as its system PC-3 prostate. Conditions: 10 µM.
Test [17] has as its system SK-MEL-5 melanoma. As to conditions: 10 µM.
Test [18] concerns UACC-62 melanoma. Conditions: 10 µM.
The test system of test [19] is SK-MEL-28 melanoma. Conditions: 10 µM.
The subject of test [20] is HL-60(TB) leukemia. As to conditions: 10 µM unless noted.

In the case of `C=CC[Se]C(=O)c1cncc(C(=O)[Se]CC=C)c1`, the growth in [1] is -24.6% (active); in test [2], -46.2% (active); in test [3], -60.6% (active); in [4] it was -14% (active); in [5], 7.53% (active); in test [6], 5.92% (active). Moreover, the growth in test [7] is 7.42% (active); in test [8], -55.8% (active); in test [9] it was -99.9% (active); in [10], -86.7% (active); in test [11], -37.4% (active); in test [12], -14.4% (active). In addition, the growth was -61.4% (active) in [13]; -97.5% (active) in test [14]; -72.9% (active) in [15]; -65.8% (active) in test [16]; -36.3% (active) in [17]; -62.3% (active) in test [18]. Moreover, the growth in test [19] was -39% (active); in test [20], -26.2% (active).

For `COc1cc2cc(C(=O)N3C[C@@H](CCl)c4c3cc(OC(=O)N3CCN(C)[C@@H]5CSSC[C@@H]53)c3ccccc43)[nH]c2c(OC)c1OC`, the growth was -26.1% (active) in test [1]; -7.87% (active) in test [2]; -32.3% (active) in [3]; -13.4% (active) in test [4]; 7.2% (active) in test [5]; -4.86% (active) in [6]. Besides, the growth in [7] was -17.8% (active); in [8], -8.99% (active); in test [9], -72.4% (active); in [10] it was -79% (active); in test [11], 1.23% (active); in [12], -6.59% (active). Further, the growth in [13] is -87.6% (active); in test [14], -9.25% (active); in test [15], 7.22% (active); in [16] it was -1.7% (active); in test [17], -32.2% (active); in [18] it was -91.4% (active). The results for the growth in test [19] and in test [20] were -62.6% (active) and 1.55% (active), respectively.

Consider `CCC[Se]C(=O)c1ccc(C(=O)[Se]CCC)s1`, for which the growth in test [1] is -50.9% (active); in test [2], -33.4% (active); in test [3], -77.7% (active); in test [4] it was -11.9% (active); in test [5], -46.2% (active); in test [6] it was 9.92% (active). The growth in test [7] is 3.6% (active); in test [8], -85.7% (active); in test [9] it was -84.7% (active); in test [10] it was -63.4% (active); in test [11], -71% (active); in test [12], -58.5% (active). Further, the growth is -31.2% (active) in test [13]; -86.5% (active) in [14]; -60.4% (active) in test [15]; 4.67% (active) in test [16]; -76.3% (active) in [17]; -64.9% (active) in test [18]. Also, the figures for the growth in test [19] and in [20] were -62.9% (active) and -26.7% (active), respectively.

Take `C[C@H]1[C@H](OC(=O)CCC(=O)Nc2cnccn2)O[C@@H]2OC3(C)CC[C@H]4[C@H](C)CC[C@@H]1[C@@]24OO3`: the growth was 74.8% in test [1]; 77.4% in [2]; 53.6% in test [3]; 29.6% in test [4]; 62.6% in test [5]; 77.7% in test [6]. Also, the growth in [7] is 56.3%; in [8], 41.7%; in test [9], 33.2%; in [10], 35.9%; in test [11], 12%; in [12], 27.3%. Besides, the growth is 72.6% in [13]; 56.3% in test [14]; 42.6% in test [15]; 36.6% in [16]; 26.9% in test [17]; 26.3% in test [18]. The figures for the growth in test [19] and in [20] were 39.7% and 0.224% (active), respectively.

In the case of `COc1ccc(OC)c(/C=C/C(=O)c2nc3ccccc3n2Cc2ccc(F)cc2)c1`, the growth in test [1] was -42.4% (active); in test [2], 6.69% (active); in [3] it was -40.4% (active); in test [4], -30.9% (active); in [5], 8.34% (active); in test [6], 4.91% (active). Also, the growth in [7] is 14.8%; in [8] it was -21.3% (active); in test [9] it was -80.4% (active); in test [10], -7.79% (active); in test [11] it was -61.8% (active); in test [12], -44.7% (active). The growth in test [13] is 15.4%; in [14], -38.9% (active); in test [15], -74% (active); in [16] it was 0.247% (active); in test [17], -21.1% (active); in test [18], -57.6% (active). Also, the growth in test [19] was -53% (active); in test [20], -11.3% (active).

On to `Cc1c2oc3c(C)ccc(C(=O)N[C@@H]4C(=O)N[C@H](C(C)C)C(=O)N5CCC[C@H]5C(=O)N(C)CC(=O)N(C)[C@@H](C(C)C)C(=O)OC4C)c3nc-2c(C(=O)N[C@@H]2C(=O)N[C@H](C(C)C)C(=O)N3CC(=O)C[C@H]3C(=O)N(C)CC(=O)N(C)[C@@H](C(C)C)C(=O)OC2C)c(N)c1=O` (some centres undefined), for which the growth in [1] is -4.29% (active); in [2], 4.93% (active); in test [3], -21% (active); in test [4], 5.56% (active); in test [5] it was 8.06% (active); in [6], 12.8%. The growth in test [7] is -9.63% (active); in test [8] it was 1.34% (active); in [9], -28.4% (active); in test [10], -8.68% (active); in test [11], 3.67% (active); in test [12], 1.14% (active). Also, the growth was -70.6% (active) in [13]; 4.37% (active) in test [14]; 1.58% (active) in test [15]; 1.32% (active) in [16]; -48.6% (active) in test [17]; -57.5% (active) in test [18]. In addition, the growth in test [19] is -27.8% (active).

With `O=C(/C=C/c1ccco1)c1nc2ccccc2n1Cc1ccc(F)cc1`, the growth in test [1] was 77.9%; in [2], 79.2%; in [3], 87.6%; in test [4], 70.9%; in [5] it was 62.2%; in [6], 56.6%. The growth is 63.4% in test [7]; 76% in [8]; 64.6% in [9]; 88.2% in [10]; 32.3% in [11]; 68% in [12]. Also, the growth in [13] is 28.7%; in [14] it was 77.7%; in test [15], 40.9%; in test [16] it was 65.6%; in test [17], 86.5%; in [18], 45.4%. Also, the results for the growth in test [19] and in test [20] were 81.8% and 15.8%, respectively.

(Values after PubChem BioAssay (NCI).)
